VDR inhibitor = vitamin D3 receptor (human) inhibition | hit rate 0.93% among 400,000 | VDR-SRC2-3 peptide fluorescence polarization, 2 h | Potency, µM, inactives show max response, negative = inhibition, actives largely listed as inhibitors | P11473 | AID 504847
Target sequence (P11473 whole entry, looked up): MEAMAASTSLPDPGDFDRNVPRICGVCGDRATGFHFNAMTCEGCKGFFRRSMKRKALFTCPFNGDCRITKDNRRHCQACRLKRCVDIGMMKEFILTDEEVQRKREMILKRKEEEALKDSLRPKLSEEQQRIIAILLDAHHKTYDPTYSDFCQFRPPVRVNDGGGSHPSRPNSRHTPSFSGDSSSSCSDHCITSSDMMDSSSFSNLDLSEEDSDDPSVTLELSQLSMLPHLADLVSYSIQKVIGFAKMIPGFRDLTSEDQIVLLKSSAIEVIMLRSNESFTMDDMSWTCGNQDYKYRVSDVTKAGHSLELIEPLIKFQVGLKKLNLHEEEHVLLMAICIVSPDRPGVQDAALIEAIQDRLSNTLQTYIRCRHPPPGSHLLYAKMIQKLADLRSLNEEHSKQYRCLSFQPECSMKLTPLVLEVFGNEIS
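Fluorescence polarization assay of small-molecule disruption of VDR binding to coregulator peptide SRC2-3. Compounds and controls pin-transferred, then read after 2 h incubation at ambient room temperature.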
PLK1 PBD inh = PLK1 (human) polo-box domain binding inhibition; P53350; Plk1 PBD binding of FITC phosphopeptide, fluorescence polarization; Potency, µM, for inactives: max response, negative = inhibition, hits mostly inhibitors; hit rate 2.8% among 360,000; AID 720504; also: series mostly up to about 57 µM; nearly all actives have a fitted effect of over 65% in size
TDP1 inh = blocks human tyrosyl-DNA phosphodiesterase 1 | Q9NUW8 | recombinant TDP1, AlphaScreen DNA substrate cleavage | Potency, µM (highest dose often 130 µM), for inactives: at the top dose activity change, negative = inhibition, hits mostly inhibitors | hit rate 0.28% among 350,000; also: nearly all actives have a fitted effect of over 40% in size
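AlphaScreen read-out: signal falls as enzyme removes the 3' tyrosine-FITC from a 5'-biotinylated DNA oligo (15 nM, 5 min, RT). Enzyme was E. coli-made recombinant Tdp1 at 1 nM, exposed to compound for 15 min beforehand; beads 10 ug/ml, 10 min.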
TDP1 cell CPT = growth inhibition of DT40 Tdp1-/-;hTDP1 cells with camptothecin (screen for TDP1 inhibitors); chicken DT40 Tdp1-/-;hTDP1 cells + 20 nM CPT, ATP luminescence, 48 h; Potency, µM (top dose mostly 46.2 µM), for inactives: at the top dose activity change, negative = growth inhibition, actives largely listed as inhibitors; hit rate 12% among 420,000; also: nearly all actives have a fitted effect of over 55% in size
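Cell growth measured by CellTiter-Glo luminescence after a minimum 48 h, 37 C compound exposure with 20 nM CPT in Tdp1-knockout DT40 cells stably expressing hTDP1, seeded 400/well; qHTS titration format.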
DT40 TDP1 no CPT = qHTS for Inhibitors of human tyrosyl-DNA phosphodiesterase 1 (TDP1): qHTS in cells in absence of CPT | DT40 Tdp1-/- hTDP1 cells, no CPT, ATP luminescence, 48 h | Potency, µM (series often up to 46.2 µM), for the others: top-dose activity change, negative = growth inhibition, most hits filed as inhibitors | hit rate 15% among 420,000; also: nearly all actives have a fitted effect of over 55% in size
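No-CPT arm: Tdp1-/-;hTDP1 DT40 cells (400/well) plus compounds, incubated ≥48 hr at 37 °C. Readout CellTiter-Glo luminescence.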
GCN5L2 inh = GCN5L2 (KAT2A) acetyltransferase inhibition; GCN5L2 HAT assay, ThioGlo1 CoA-SH fluorescence; Q92830; AID 504327; Potency, µM (top dose mostly 58.9 µM), without a hit: at the highest dose activity change, negative = inhibition, most hits filed as inhibitors; hit rate 0.21% among 390,000
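Preincubate 20nM GCN5L2 with compound 15 min, RT → add 50uM ThioGlo1 + 75uM H3(1-25) + 70uM acetyl-CoA → read fluorescence 0 and 20 min. Primary qHTS; fluorescent artifacts likely.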
Numbers without * were called inactive; ? = inconclusive; . = no result shown; [ ] = remark or other dose. An excerpt weighted towards active compounds, which were near 18% of everything screened. Calls follow the shape of the dose curve; as a rule, active = well fitted curve in the direction sought with a large enough effect; inconclusive = small, poorly fitted or top-dose-only effect, or another doubt; inactive = no such curve, though single readings can be large; an effect the other way counts as inactive or inconclusive. % is scaled to controls: 0 for no effect and ±100 for the full control effect; potency is read from the fitted curve at half-maximal effect.

SMILES | VDR inhibitor | PLK1 PBD inh | TDP1 inh | TDP1 cell CPT | DT40 TDP1 no CPT | GCN5L2 inh
CCOc1ccc(S(=O)(=O)N2CCN(C(=O)c3sccc3C)CC2)cc1 | 6% | -3% | 5% | ? | ? | -5%
COc1ccc(-n2nnnc2SCC(=O)c2ccc(O)c(O)c2)cc1 | 18% | 0% | 2% | ? | ? | -20%
CCCCn1c(SCC(=O)N2CCN(c3ccccc3)CC2)nc2ccsc2c1=O | 0% | -3% | 7% | 12µM* | ? | -15%
COc1cc2c(cc1O)CCC1C2CC[C@]2(C)[C@@H](O)CC[C@@H]12 (stereo not given in full) | . | . | 9%[56.1 µM] | . | . | .
CC(C)(C)c1ccc(S(=O)(=O)n2c(CN3CCOCC3)nc3ccccc32)cc1 | -18% | -15% | 4% | 21µM* | ? | -4%
O=C1C2CCC(C2)[C@@H]2CCCCN12 (stereo not given in full) | -1% | . | 5%[234 µM] | . | . | -1%[135 µM]
CN(C)S(=O)(=O)N1CCC(Oc2cccc(C(=O)NCCC3=CCCCC3)c2)CC1 | -14% | -11% | 1% | 16µM* | ? | -1%
Cc1cccn2c(=O)c(/C=C(\C#N)C(=O)NCc3ccccc3)c(N3CCC(C(N)=O)CC3)nc12 | 2% | -12% | -1% | 15% | -27% | -3%
O=C1CSC(=S)N1N1C(=O)c2cccc([N+](=O)[O-])c2C1=O | . | . | 2.8µM* | . | . | -12%
Cc1ccc2c(c1)N(C(=O)CCC(=O)N1CCC(C(N)=O)CC1)CC(C)O2 (stereo not given) | 13% | -4% | . | 26µM* | 5% | -7%
CCCN(CCC)C(=O)Nc1cc(Cl)ccc1OC | 6% | -2% | 5% | ? | ? | -14%
Cc1cc2cc(C#N)c(N3CCOCC3)nc2cc1Cl | -7% | -6% | . | -13% | ? | -11%
O=C(c1ccc(NS(=O)(=O)c2ccc3[nH]c(=O)[nH]c3c2)cc1)N1CCN(c2ccccc2O)CC1 | -23% | -8% | 5% | -2% | -9% | 0%
CCOC(=O)c1ccc(Nc2cc(C)nc(-c3ccccc3O)n2)cc1 | 13% | 3% | -2% | ? | 29µM* | -13%
COC(=O)[C@@]1(Cc2ccc(F)cc2)[C@H]2c3cc(C(=O)N(C)C)n(CCc4ccc(O)c(O)c4)c3C[C@H]2CN1C(=O)c1ccccc1 | . | . | 9% | . | . | .
COc1ccc(CCNC(=O)C/C(C)=N/NC(=O)COc2ccc(C)cc2Br)cc1OC | -18% | -3% | . | 7% | -16% | 2%
O=C(CCc1[nH]c2ccccc2c1Sc1ccccc1)NCCO | -1% | -12% | 5% | -11% | -7% | 0%
C=C1C(=O)O[C@@H]2[C@H]1[C@@H](OC(=O)/C(C)=C/C)C/C(C)=C\C(=O)/C=C(\C)[C@@H]2O | ? | -26% | -1% | 1.5µM* | 2.1µM* | 19%
OCCNc1nc(SCc2ccccc2)nc2sc3c(c12)CCC3 | -20% | ? | 6% | ? | 15µM* | -18%
O=C(NC1CCCCCC1)C(=S)NCCc1ccccc1 | ? | 11µM* | 2% | ? | ? | -19%
CCCCCCOc1ccc(C(=N)N(CCCC)CCCC)c2ccccc12 | ? | . | . | 4.2µM* | 2.7µM* | -7%
CCOC(=O)C1=CC[C@@H](c2cc3ccc(OC)cc3n2C)N(S(=O)(=O)c2ccc(C)cc2)[C@H]1C(=O)OCC | -12% | -11% | 1% | ? | ? | -10%
COc1ccc(OC)c(-c2cc(C(=O)N/N=C(\C)c3cccnc3)c3ccccc3n2)c1 | 5% | -2% | 4%[56.1 µM] | 15µM* | ? | -28%
O=C(CN(c1cccc(C(F)(F)F)c1)S(=O)(=O)c1ccc(Cl)c([N+](=O)[O-])c1)NCc1ccc(F)cc1 | -21% | -5% | 0% | 16µM* | 16µM* | -15%
CCCc1nc2oc3c(NCCOCCO)ncnc3c2c2c1COC(C)(C)C2 | -23% | -2% | 3% | -16% | ? | 3%
SMILES | VDR inhibitor | PLK1 PBD inh | TDP1 inh | TDP1 cell CPT | DT40 TDP1 no CPT | GCN5L2 inh
Cc1cnc(-n2ncc(C(=O)N(C)CCc3ccccn3)c2-c2cccs2)nc1-c1ccc(F)cc1 | . | . | . | -14%[9.04 µM] | 12µM* | .
Cc1oc(-c2ccc(Cl)cc2)nc1CN1CCCC(C(=O)NC2CC2)C1 (stereo not given) | ? | 21µM* | 2% | 16µM* | 10µM* | 1%
COc1cccc(-c2ccc3c(N)c(C(=O)Nc4ccccc4C)sc3n2)c1 | 4% | . | -12% | ? | 23µM* | -11%
COc1ccc(N2CCN(C(=O)CN=C3NS(=O)(=O)C(c4ccc(C)cc4)=C3C)CC2)cc1 | -12% | -9% | 6% | -17% | -27% | -7%
Cc1ccc(C)c(N2CC(C(=O)Nc3cc(C)on3)CC2=O)c1 (stereo not given) | -14% | -2% | . | 28% | 8% | -3%
O=C(CCN1C(=O)/C(=C\C=C\c2ccccc2)SC1=S)Nc1cccc(C(=O)O)c1 | -3% | 27µM* | ? | 29% | 16% | -25%
CCn1c(C(=O)OC)cc2c1ccn2-c1ccc(F)cc1 | ? | 3µM* | 9% | 18µM* | 13µM* | -14%
CCc1ccccc1NC(=O)N1CC(CC)Oc2ccc(Cl)cc21 (stereo not given) | 6% | . | -10% | 21µM* | ? | -14%
CCC(c1nc2ccccc2[nH]1)n1c(=O)c(-c2ccco2)nc2ccccc21 (stereo not given) | . | -24% | . | 21µM* | 18µM* | .
Cc1cccc(C)c1NC(=O)C1C(c2ccc3c(c2)OCO3)=Nc2ccccc2N1C(=O)c1cccc(C(F)(F)F)c1 (stereo not given) | . | -11% | . | 7.3µM* | 7.3µM* | .
Cc1cccc(C)c1NC(=O)Cn1c(=O)c2cccn2c2ccccc21 | 21% | -9% | -6% | ? | -9% | -17%
COc1ccc2c(c1)sc(=N)n2C | 6% | 5% | 5% | 18µM* | 18µM* | -3%
COc1ccc(CN2CCN(S(=O)(=O)c3ccc(NC(C)=O)cc3)CC2)cc1OC | 15% | -7% | -7% | ? | ? | 1%
c1ccc(CNc2cccnc2)cc1 | . | 0% | . | -6% | -26% | .
Cc1cc(C)n(-c2ccc3cccc(NS(C)(=O)=O)c3n2)n1 | -11% | 2% | 9% | 5.2µM* | 5.8µM* | 6%
COc1cc(/C=C/C(=O)NC(=O)c2ccccc2O)ccc1OC(C)=O | 7% | 3% | . | ? | ? | -14%
COc1ccccc1C(=O)Nc1ccc(-c2nc3ccccc3s2)c(C)c1 | 10% | . | 3% | ? | ? | -5%
Cc1ccc(/C=C/C(=O)O)cc1S(=O)(=O)Nc1ccc(C(=O)O)cc1 | -8% | 27µM* | 5% | -25% | 18% | 0%

Source: PubChem (National Center for Advancing Translational Sciences (NCATS))
